Our source for the binding signal values is paper PMC7862700, “An all-to-all approach to the identification of sequence-specific readers for epigenetic DNA modifications on cytosine”.

Holding throughout (experiment): DAPPL (digital affinity profiling via proximity ligation, sequencing); 10 mM Tris-HCl pH 7.5, 50 mM NaCl, 1 mM DTT, 4% glycerol, room temperature, 30 min; GST-TFs on glutathione beads, 16-mer random dsDNA library, 0.1% formaldehyde crosslink after washing; high values mean tight binding
Conditions in all cases: protein: recombinant; tags: N-terminal GST; dsDNA, one strand shown

Experiment [1] concerns the target T1, FLI1 (Homo sapiens, UniProt Q01543 1-452).
T1 sequence: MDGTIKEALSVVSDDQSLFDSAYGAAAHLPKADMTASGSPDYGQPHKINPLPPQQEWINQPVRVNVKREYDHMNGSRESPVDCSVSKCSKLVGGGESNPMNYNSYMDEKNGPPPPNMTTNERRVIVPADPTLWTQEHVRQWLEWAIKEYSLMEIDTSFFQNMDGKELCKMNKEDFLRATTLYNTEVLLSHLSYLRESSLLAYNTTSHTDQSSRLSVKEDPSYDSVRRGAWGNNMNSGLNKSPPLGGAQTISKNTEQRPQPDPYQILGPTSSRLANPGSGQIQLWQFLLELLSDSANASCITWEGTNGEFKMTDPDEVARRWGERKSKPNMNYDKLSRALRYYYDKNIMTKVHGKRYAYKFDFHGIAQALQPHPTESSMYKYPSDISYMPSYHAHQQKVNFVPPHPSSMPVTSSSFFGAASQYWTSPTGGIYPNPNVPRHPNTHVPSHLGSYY
Put shortly: (§1)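 Sequencing on an Illumina NextSeq500 followed washing, crosslinking with 0.1% formaldehyde, proximity ligation (BsaI/T4 ligase, 1 h, 37 °C) and PCR amplification of pools that had been incubated for 30 min at room temperature with 200 nmole of a random double-stranded 16-mer DNA library in Tris/NaCl/DTT/glycerol buffer. Each pool held DNA-barcoded human transcription factors, expressed in yeast as GST fusions and captured on glutathione beads, plus a tag-only sample. Binding signal is a hexamer's read frequency for a factor divided by its frequency in the tag-only sample.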

Experiment [2] deals with T2, ELK1 (Homo sapiens, UniProt P19419 1-428).
T2 sequence: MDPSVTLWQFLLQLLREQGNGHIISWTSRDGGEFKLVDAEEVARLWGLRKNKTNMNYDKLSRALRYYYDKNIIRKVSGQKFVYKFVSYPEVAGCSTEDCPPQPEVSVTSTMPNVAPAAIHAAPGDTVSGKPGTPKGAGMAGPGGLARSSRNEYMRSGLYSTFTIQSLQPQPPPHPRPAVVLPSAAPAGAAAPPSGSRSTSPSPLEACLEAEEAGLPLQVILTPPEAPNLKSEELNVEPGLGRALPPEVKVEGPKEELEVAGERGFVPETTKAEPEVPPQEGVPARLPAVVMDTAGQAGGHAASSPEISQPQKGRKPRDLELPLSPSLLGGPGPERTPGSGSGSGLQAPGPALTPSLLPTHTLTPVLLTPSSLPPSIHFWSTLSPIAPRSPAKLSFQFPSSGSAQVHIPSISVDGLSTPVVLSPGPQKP
Put shortly:
as §1

The target in experiment [3] is T3, GABPA (Homo sapiens, UniProt Q06546 1-454).
T3 sequence: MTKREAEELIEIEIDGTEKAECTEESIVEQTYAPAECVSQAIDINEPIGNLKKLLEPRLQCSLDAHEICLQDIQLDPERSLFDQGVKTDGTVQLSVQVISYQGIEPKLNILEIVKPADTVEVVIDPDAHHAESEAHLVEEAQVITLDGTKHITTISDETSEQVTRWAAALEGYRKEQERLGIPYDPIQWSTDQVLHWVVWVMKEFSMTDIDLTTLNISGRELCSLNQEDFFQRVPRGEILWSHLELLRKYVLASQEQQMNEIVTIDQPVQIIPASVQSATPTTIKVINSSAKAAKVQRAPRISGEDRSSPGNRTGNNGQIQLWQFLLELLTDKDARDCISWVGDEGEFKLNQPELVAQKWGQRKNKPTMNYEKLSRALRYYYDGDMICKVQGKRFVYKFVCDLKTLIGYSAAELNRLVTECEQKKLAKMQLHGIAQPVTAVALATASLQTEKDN
A digest of the protocol: as §1

In experiment [4] the target is T4, ERG (Homo sapiens, UniProt P11308 1-479).
T4 sequence: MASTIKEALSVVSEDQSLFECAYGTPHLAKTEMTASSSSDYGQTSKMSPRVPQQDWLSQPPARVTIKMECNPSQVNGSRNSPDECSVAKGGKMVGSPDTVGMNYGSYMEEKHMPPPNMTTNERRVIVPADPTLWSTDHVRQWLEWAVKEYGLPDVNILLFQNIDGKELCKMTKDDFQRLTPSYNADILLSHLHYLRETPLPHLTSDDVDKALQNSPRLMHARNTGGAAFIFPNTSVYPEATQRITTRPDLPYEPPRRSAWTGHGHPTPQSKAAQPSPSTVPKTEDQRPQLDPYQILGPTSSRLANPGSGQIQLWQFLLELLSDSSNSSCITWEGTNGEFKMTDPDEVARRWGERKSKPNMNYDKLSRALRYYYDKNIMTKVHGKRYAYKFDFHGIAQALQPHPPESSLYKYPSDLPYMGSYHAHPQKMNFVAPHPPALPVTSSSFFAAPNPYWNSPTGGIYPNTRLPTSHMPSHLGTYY
A digest of the protocol:
as §1

The target in experiment [5] is ELF1 (Homo sapiens, UniProt P32519 1-619). A digest of the protocol:
as §1

The target in experiment [6] is T5, EHF (Homo sapiens, UniProt Q9NZC4 1-300).
T5 sequence: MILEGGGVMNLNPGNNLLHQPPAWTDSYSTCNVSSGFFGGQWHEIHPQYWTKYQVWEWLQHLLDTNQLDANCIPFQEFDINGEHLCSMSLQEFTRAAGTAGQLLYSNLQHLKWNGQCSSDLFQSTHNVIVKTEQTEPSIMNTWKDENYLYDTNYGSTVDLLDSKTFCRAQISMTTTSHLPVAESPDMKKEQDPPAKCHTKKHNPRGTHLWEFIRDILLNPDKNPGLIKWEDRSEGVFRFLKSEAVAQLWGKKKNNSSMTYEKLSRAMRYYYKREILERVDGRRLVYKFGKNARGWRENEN
Put shortly:
as §1

For experiment [7], the target named is SPI1 (Homo sapiens, UniProt P17947 1-270). Put shortly:
as §1

For experiment [8], the target named is T6, ELK3 (Homo sapiens, UniProt P41970 1-407).
T6 sequence: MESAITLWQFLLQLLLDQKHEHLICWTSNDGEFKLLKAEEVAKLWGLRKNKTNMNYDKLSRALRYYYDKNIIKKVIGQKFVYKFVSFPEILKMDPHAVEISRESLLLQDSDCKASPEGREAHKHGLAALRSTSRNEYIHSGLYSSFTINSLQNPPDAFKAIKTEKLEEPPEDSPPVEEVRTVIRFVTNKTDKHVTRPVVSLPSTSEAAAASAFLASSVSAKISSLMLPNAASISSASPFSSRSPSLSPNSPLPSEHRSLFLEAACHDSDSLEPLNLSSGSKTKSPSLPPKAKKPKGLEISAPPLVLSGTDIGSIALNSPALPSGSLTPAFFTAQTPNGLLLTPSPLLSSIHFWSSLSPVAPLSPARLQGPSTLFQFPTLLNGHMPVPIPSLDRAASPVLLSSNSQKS
Put shortly: as §1

Experiment [9] has as its target T7, FEV (Homo sapiens, UniProt Q99581 1-238).
T7 sequence: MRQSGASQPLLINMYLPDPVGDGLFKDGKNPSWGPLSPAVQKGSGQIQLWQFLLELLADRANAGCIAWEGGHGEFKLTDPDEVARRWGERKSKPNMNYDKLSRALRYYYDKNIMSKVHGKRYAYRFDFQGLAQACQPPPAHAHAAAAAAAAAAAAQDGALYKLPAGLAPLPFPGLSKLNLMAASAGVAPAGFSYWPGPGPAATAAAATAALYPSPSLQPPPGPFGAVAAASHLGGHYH
A digest of the protocol: as §1

Experiment [10] concerns the target ETV5 (Homo sapiens, UniProt P41161 1-510). A digest of the protocol: as §1
The target of experiment [11] is T8, SPIC (Homo sapiens, UniProt Q8N5J4 1-248).
T8 sequence: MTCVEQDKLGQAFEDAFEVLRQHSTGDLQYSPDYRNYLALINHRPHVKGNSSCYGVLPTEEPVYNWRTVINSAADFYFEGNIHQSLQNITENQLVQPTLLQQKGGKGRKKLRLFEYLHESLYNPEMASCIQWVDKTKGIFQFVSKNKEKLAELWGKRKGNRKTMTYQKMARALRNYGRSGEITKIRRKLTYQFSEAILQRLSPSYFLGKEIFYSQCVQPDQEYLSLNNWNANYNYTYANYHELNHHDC
A digest of the protocol:
as §1

The target of experiment [12] is ELF4 (Homo sapiens, UniProt Q99607 1-663). Put shortly:
as §1

The target in experiment [13] is ETV1 (Homo sapiens, UniProt P50549 1-477). Put shortly: as §1
Sequence of ETV1 (P50549 whole entry): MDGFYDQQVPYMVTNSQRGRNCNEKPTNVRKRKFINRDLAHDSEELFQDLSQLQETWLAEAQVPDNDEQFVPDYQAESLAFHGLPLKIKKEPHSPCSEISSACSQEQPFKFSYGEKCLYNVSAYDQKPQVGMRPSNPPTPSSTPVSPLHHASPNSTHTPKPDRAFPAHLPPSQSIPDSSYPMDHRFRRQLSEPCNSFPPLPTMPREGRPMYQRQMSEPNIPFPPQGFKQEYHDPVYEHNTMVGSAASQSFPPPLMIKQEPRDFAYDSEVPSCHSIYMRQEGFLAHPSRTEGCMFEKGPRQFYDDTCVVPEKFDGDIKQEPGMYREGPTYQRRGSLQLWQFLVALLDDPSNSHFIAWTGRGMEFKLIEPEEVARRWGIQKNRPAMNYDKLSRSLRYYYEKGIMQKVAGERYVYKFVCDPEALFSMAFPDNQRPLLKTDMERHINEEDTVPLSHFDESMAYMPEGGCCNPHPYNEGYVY
Experiment [14] addresses T9, ERF (Homo sapiens, UniProt P50548 1-548).
T9 sequence: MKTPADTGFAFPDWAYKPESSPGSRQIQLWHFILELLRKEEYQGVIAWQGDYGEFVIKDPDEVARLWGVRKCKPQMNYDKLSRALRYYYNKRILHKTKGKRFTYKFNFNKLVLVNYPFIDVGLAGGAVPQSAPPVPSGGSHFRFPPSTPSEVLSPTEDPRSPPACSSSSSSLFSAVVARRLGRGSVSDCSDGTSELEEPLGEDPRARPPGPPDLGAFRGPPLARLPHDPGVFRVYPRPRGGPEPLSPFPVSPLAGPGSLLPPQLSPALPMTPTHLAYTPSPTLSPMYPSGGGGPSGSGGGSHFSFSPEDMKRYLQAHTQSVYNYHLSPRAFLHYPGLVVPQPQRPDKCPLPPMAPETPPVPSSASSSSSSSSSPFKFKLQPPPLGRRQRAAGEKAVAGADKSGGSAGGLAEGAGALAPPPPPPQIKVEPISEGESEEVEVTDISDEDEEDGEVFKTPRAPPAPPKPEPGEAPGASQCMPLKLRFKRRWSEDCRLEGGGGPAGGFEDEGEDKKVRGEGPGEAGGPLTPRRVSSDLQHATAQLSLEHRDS
Put shortly:
as §1

In experiment [15] the target is T10, ETV3L (Homo sapiens, UniProt Q6ZN32 1-361).
T10 sequence: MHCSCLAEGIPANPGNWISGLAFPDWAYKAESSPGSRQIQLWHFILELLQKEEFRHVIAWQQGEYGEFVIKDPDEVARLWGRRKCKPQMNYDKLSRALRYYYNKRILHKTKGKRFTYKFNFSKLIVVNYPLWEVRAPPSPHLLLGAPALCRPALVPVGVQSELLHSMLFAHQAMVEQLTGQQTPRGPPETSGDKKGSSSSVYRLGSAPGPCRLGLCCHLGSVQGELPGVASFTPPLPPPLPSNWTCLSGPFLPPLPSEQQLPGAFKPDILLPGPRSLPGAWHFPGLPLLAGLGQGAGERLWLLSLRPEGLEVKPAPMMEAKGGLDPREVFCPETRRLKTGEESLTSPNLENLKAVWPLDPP
A digest of the protocol:
as §1

Experiment [16] deals with T11, ETS2 (Homo sapiens, UniProt P15036 1-469).
T11 sequence: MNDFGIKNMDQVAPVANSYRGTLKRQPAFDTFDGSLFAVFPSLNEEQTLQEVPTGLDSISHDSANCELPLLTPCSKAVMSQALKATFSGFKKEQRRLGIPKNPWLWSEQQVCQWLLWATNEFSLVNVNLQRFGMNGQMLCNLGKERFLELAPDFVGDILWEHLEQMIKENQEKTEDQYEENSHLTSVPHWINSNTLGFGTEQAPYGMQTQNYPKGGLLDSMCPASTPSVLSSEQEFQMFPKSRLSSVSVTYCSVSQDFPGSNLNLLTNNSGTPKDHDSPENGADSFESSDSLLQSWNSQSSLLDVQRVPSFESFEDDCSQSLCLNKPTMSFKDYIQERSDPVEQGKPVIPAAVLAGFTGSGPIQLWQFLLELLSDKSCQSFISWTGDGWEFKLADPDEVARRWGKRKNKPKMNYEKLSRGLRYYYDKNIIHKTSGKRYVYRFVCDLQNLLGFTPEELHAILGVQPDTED
Put shortly:
as §1

The target of experiment [17] is T12, ELF5 (Homo sapiens, UniProt Q9UKW6-2 1-255).
T12 sequence: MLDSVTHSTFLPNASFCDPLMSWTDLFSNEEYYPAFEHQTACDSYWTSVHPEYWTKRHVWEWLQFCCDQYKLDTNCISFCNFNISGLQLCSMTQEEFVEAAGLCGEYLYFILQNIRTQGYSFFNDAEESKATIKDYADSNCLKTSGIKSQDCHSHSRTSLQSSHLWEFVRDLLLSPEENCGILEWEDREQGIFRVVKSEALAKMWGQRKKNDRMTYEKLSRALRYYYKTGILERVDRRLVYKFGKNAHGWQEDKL
Put shortly:
as §1

The target of experiment [18] is ETV6 (Homo sapiens, UniProt P41212 1-452). Put shortly: as §1
Sequence of ETV6 (P41212 whole entry): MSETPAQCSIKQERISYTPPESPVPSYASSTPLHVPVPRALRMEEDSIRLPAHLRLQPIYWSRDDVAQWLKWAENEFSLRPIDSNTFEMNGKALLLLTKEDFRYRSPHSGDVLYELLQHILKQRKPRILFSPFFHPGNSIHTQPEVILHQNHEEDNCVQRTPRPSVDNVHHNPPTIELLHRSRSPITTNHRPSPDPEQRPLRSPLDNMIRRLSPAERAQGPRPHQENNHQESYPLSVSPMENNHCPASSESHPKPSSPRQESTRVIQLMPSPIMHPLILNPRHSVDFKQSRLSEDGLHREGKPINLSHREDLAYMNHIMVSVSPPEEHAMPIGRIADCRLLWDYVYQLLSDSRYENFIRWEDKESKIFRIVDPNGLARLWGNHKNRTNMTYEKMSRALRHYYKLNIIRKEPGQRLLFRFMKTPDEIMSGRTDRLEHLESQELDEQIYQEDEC

Sequence of ETV5 (P41161 whole entry): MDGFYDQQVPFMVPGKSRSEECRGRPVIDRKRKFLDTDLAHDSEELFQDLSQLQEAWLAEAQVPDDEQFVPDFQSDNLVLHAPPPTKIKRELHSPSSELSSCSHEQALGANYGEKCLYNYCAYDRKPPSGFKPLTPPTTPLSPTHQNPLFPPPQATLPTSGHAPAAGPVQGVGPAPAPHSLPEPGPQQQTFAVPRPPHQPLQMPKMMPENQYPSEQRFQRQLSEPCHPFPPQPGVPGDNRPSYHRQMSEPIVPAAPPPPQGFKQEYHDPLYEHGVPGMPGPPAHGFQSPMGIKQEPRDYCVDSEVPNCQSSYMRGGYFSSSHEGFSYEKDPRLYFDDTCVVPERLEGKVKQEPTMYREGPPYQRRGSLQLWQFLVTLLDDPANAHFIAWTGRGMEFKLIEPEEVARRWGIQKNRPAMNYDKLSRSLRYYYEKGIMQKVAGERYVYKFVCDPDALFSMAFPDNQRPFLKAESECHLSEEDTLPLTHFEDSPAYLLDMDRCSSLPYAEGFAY
Sequence of ELF4 (Q99607 whole entry): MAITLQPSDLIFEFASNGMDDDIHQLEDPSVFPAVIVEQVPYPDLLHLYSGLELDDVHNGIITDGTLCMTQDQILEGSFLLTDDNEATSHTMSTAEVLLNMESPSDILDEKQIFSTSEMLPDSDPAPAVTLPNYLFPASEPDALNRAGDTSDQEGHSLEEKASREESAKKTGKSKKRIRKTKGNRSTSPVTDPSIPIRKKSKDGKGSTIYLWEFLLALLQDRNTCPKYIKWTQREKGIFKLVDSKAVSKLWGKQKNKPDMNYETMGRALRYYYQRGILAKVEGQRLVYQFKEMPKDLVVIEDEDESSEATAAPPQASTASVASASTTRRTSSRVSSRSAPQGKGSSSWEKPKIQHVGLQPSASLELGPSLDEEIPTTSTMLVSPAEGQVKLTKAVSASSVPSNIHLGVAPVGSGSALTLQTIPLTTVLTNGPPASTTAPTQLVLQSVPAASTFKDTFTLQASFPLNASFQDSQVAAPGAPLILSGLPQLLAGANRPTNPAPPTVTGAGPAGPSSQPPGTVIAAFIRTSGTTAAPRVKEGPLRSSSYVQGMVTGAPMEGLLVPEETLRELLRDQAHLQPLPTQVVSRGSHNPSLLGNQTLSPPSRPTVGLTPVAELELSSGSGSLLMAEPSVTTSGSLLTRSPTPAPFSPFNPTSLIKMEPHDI
Sequence of ELF1 (P32519 whole entry): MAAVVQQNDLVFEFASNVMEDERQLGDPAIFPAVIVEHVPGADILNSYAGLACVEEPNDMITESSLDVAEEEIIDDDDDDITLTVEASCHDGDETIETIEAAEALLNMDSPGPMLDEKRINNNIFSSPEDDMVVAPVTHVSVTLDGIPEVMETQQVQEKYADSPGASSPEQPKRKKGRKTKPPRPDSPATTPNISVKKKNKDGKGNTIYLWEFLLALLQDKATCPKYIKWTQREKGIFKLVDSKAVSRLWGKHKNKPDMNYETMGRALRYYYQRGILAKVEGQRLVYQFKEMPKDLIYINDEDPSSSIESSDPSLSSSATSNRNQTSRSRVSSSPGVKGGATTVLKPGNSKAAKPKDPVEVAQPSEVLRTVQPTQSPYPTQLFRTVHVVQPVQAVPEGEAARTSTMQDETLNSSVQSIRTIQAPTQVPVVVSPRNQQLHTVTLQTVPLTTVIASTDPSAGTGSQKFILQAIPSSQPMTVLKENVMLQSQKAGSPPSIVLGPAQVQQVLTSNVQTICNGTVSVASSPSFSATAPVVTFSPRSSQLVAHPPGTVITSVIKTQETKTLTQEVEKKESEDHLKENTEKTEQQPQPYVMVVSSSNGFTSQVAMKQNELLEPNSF

CATACG: the binding signal in experiment [1] is 1.05 fold enrichment (6-mer frequency, TF over GST control); in experiment [2], 1.01 fold enrichment (6-mer frequency, TF over GST control); in experiment [3], 1.03 fold enrichment (6-mer frequency, TF over GST control); in [4] it was 1.06 fold enrichment (6-mer frequency, TF over GST control); in experiment [5], 1.08 fold enrichment (6-mer frequency, TF over GST control); in experiment [6] it was 1.07 fold enrichment (6-mer frequency, TF over GST control). Also, the binding signal in experiment [7] is 1.06 fold enrichment (6-mer frequency, TF over GST control); in experiment [8] it was 1.12 fold enrichment (6-mer frequency, TF over GST control); in experiment [9] it was 1.05 fold enrichment (6-mer frequency, TF over GST control); in [10] it was 1.08 fold enrichment (6-mer frequency, TF over GST control); in experiment [11] it was 1.04 fold enrichment (6-mer frequency, TF over GST control); in experiment [12], 1.03 fold enrichment (6-mer frequency, TF over GST control). In addition, the binding signal is 1.06 fold enrichment (6-mer frequency, TF over GST control) in [13]; 1.13 fold enrichment (6-mer frequency, TF over GST control) in experiment [14]; 1.12 fold enrichment (6-mer frequency, TF over GST control) in [15]; 1.01 fold enrichment (6-mer frequency, TF over GST control) in experiment [16]; 1.06 fold enrichment (6-mer frequency, TF over GST control) in [17]; 1.01 fold enrichment (6-mer frequency, TF over GST control) in [18].
